Drawing on PubChem BioAssay AID488857 (Sanford-Burnham Center for Chemical Genomics, 2010), this text covers inhibition for 100 compounds.

SMILES strings stand for the structures. The whole screen tested about 1,400 compounds, of which about 560 (40%) were called active. The set was probably picked from earlier hits. Some of the results follow. A number with no mark means an inactive call.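 How the source made its calls: active means mean inhibition over duplicate tests at 10 µM above 50%; inactive means the rest.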

By inhibition is commonly meant the change of the read-out against control, counted positive when it falls.

The experiment is described as follows: ASC/caspase-1 reporter retest in S. cerevisiae at one dose, specificity check for NALP1 project (AID 488857). The note with it: S. cerevisiae ASC/Caspase-1, beta-galactosidase luminescence, 24 h; at 10 µM; hits give high values.
On to `CCCOc1ccc(C(=O)c2nc3c(n2O)CCCCC3)cc1`, for which the inhibition is 52% (active).
Regarding `O=C(CCl)Nc1nc(-c2ccco2)c(-c2ccco2)s1`, the inhibition was 26.5%.
On to `CCN1/C(=C/c2ccc3ccc(C)cc3[n+]2CC)Sc2ccccc21`, for which the inhibition is 84.9% (active).
On to `Cc1nc2c(=O)n(C)c(=O)n(C)c2nc1Cl`, for which the inhibition is 25.6%.
On to `c1ccc(-c2noc(-c3ccccc3-c3ccccc3)n2)cc1`, for which the inhibition was 23.6%.
With `O=[N+]([O-])c1ccc2nc(-c3ccccn3)[nH]c2c1` the figure was 70% (active); with `O=C(NCc1cccnc1)C1CCN(S(=O)(=O)c2cccnc2)CC1`, 42.8%; with `Nc1c2c(nc3sc4c(c13)CCCC4)CCCCCC2`, 48.9%.
For the compound `CCOC(=O)/C=C/C(=O)Nc1nccs1`, the inhibition was 47.1%.
Consider `COc1cc(Br)cc(C=Nc2cccc(C(F)(F)F)c2)c1O`, for which the inhibition is 30%.
For `CCC(C)(C)NCC(=O)Nc1ccc(OC(F)(F)F)cc1`, the inhibition is 27.4%.
With `COC(=O)c1cccc(NC(=O)/C=C/c2ccc3c(c2)OCO3)c1` the figure was 77.6% (active); with `CCn1ncc([N+](=O)[O-])c1C(=O)Nc1ccc(C(=O)N2CCCCC2)cc1`, 43.9%; with `Cc1cc(Br)ccc1OCCCCN1CCC(C)CC1`, 60.4% (active).
For the compound `CC(C)OCCCNC(=O)c1cc2c(=O)n(C)c3ccccc3c2n1C`, the inhibition was 30.8%.
In the case of `CC(=O)NS(=O)(=O)c1ccc(NC(=O)CSc2ccccc2)cc1` it was 18.9%.
Take `O=C(Nc1nccs1)c1sc2ccccc2c1Cl`: the inhibition was 80.7% (active).
For `CCc1ccc(NCc2nc(-c3ccccc3)no2)cc1`, the inhibition was 57.2% (active).
For the compound `C/C(=N\NC(=O)Nc1ccccc1)c1ccccc1`, the inhibition was 41.4%.
In the case of `CC1(C)COC(/C=C/c2ccc([N+](=O)[O-])cc2)=N1` it was 83.1% (active); in that of `Cc1nnc(-c2ccccc2)o1`, 39.7%.
Turning to `CCOC(=O)C1(Cc2ccc(OC)cc2)CCN(C(=O)CCc2cnccn2)CC1`, the inhibition is 20.9%.
Turning to `COc1ccccc1C(C[N+](=O)[O-])c1c(N)n(C)c(=O)n(C)c1=O` (stereo not given), the inhibition was 99.8% (active).
With `Brc1ccc2c(c1)OCCOCCOc1cc(Br)ccc1OCCOCCOCCO2`, the inhibition was 64.6% (active).
In the case of `CC1Cc2ccccc2N1CC(=O)Nc1ccc2c(c1)OC(F)(F)O2` (stereo not given) it was 29.9%; in that of `COCC(=O)n1nc(-c2ccc(Cl)cc2)nc1NCc1ccc(F)cc1`, 36.2%.
For the compound `Cc1nc(-c2ccccc2)sc1C(=O)CSc1ccccc1`, the inhibition is 46.5%.
On to `CC1CCCCN1S(=O)(=O)c1cnc(Cl)c(Br)c1` (stereo not given), for which the inhibition was 59.8% (active).
With `O=C(/C=C/c1cccs1)c1cc(Br)ccc1OC(=O)N1CCOCC1` the figure was 45.4%; with `Clc1ccc(OCCCN2CCCC2)cc1Cl`, 40%.
In the case of `COc1ccc(CNC(=O)CCNS(=O)(=O)c2ccc(C)cc2)cc1`, the inhibition was 43.1%.
Regarding `C=C(C(=O)c1ccccc1)C(C)C(=C)C(=O)c1ccccc1`, the inhibition was 59.5% (active).
Consider `CC(C)(C)c1ccc(COn2c(=O)c(-c3ccco3)[n+]([O-])c3ccccc32)cc1`, for which the inhibition is 39.7%.
With `Cc1ccc(S(=O)(=O)N[C@@H](Cc2ccccc2)C(=O)CCl)cc1`, the inhibition is -4.2%.
With `CC(OC(=O)CC(NC(=O)c1ccccc1Cl)c1ccccc1)C(=O)Nc1cccc(Cl)c1Cl` (stereo not given) the figure was 34.5%; with `COc1ccc(-c2nc(CCNC(=O)c3cccs3)cs2)cc1`, 54.7% (active); with `CC1(C)CC(=O)C2=C(C1)OC(N)=C([N+](=O)[O-])C2c1cccs1` (stereo not given), 39.2%.
As to `COc1ccc(C)cc1NC(=O)c1ccc(OC(F)F)cc1`, the inhibition was 66.2% (active).
Turning to `COC(=O)c1ccccc1NC(=O)N1CCN(C/C=C/c2ccccc2)CC1`, the inhibition was 42.6%.
Turning to `C=C(C)C1CC=C(C)/C(=N/NC(=O)c2ccoc2C)C1` (stereo not given), the inhibition is 36.6%.
Regarding `Cc1ccc2oc(-c3ccc(NC(=O)c4cccnc4)cc3)nc2c1`, the inhibition is 46.7%.
In the case of `COc1ccccc1N1CCN(CCCCCCOc2ccc(F)cc2)CC1`, the inhibition was 49.6%.
As for `O=C(CCSCc1cccc(Cl)c1)NCCc1ccccc1`, the inhibition was 64.2% (active).
Consider `CCCC(CCC)c1nc2ccncc2[nH]1`, for which the inhibition was 39.7%.
As to `COc1ccc(Nc2ncccc2C(=O)NCc2ccccc2)cc1`, the inhibition is 67% (active).
In the case of `CC(C)NC(=O)c1ccc(COCC(F)(F)F)cc1` it was 36.5%.
Consider `CCCCC(=O)Nc1ccc(C(=O)NNC(=S)NC(=O)c2ccco2)cc1`, for which the inhibition was 30.9%.
In the case of `Cc1cc(N/N=C/c2cccc(Cl)c2)nc(NCc2ccccc2)n1` it was 55.9% (active); in that of `Cc1nc2cc(-c3ccc(Cl)cc3)nn2c(C)c1CCC(=O)NC(C)c1ccc2c(c1)OCCO2` (stereo not given), 49%; in that of `O=C(c1ccc(Br)o1)N(c1ccccn1)C1CCCCC1`, 33.8%.
Regarding `O=[N+]([O-])c1ccc(N2CCN(C(=S)Nc3ccccc3)CC2)cc1`, the inhibition was 35.5%.
In the case of `CCOc1nc(-c2ccccc2Cl)ccc1C#N`, the inhibition was 45.4%.
For the compound `O=C(/C=C/c1c[nH]c2ccccc12)c1ccccc1`, the inhibition is 86.5% (active).
On to `CCOc1ccc(NC(=O)c2csc3c2CCCC3)cc1`, for which the inhibition is 70.2% (active).
With `O=C(C(Cc1ccccc1)n1cccc1)N1CCN(c2ccccc2)CC1` (stereo not given), the inhibition was 49.2%.
Turning to `Cc1cc(Br)ccc1OCCn1ccnc1`, the inhibition is 59.4% (active).
As for `S=c1[nH]nc(-c2ccco2)n1/N=C/c1cccc(Cl)c1Cl`, the inhibition was 65.7% (active).
Turning to `COc1ccc(OC)c(S(=O)(=O)Nc2ccc(O)c3ccccc23)c1`, the inhibition is 28.8%.
In the case of `CNC(CC(=O)c1ccc([N+](=O)[O-])cc1)C(Cl)(Cl)Cl` (stereo not given) it was 69.4% (active).
Turning to `Cc1cs/c(=N\N=C\c2ccccc2)n1Cc1ccco1`, the inhibition is 54.1% (active).
As for `O=C(Cn1c(=O)oc2ccccc21)Nc1ccc(Cl)cc1`, the inhibition was 33.4%.
`COc1ccc(NC(=O)C2CCN(C(=O)c3ccc(OC)cc3)CC2)cc1`: the inhibition is 26.8%.
Turning to `CCc1cccc(C)c1NC(=S)NCCc1c(C)[nH]c2ccc(C)cc12`, the inhibition was 44.8%.
In the case of `Cn1c(=O)n(CCCOc2ccc(Cl)cc2)c2ccccc21`, the inhibition was 46.1%.
Regarding `Cc1sc(NC(=O)c2ccco2)nc1-c1ccccc1`, the inhibition is 79% (active).
As for `Cc1c(N)c(C(C)(C)C)cc(C(C)(C)C)c1[N+](=O)[O-]`, the inhibition is 35.1%.
With `CCOC(=O)/C(=N\Nc1ccc(Cl)cc1)c1csc(Nc2ccccc2)n1` the figure was 31.7%; with `O=C(C[n+]1ccc(C(=O)N/N=C/c2ccc(OCc3ccccc3)cc2)cc1)c1ccccc1`, 54.6% (active).
Consider `CCCCN(C)CCC(=O)Nc1ccc(Cl)cc1`, for which the inhibition was 39.2%.
For `COC(=O)c1ccc(/C=C(\C#N)C(=O)NC(C)c2ccccc2)cc1` (stereo not given), the inhibition was 43.5%.
With `CCC(C)c1ccc(OCCn2ccnc2)cc1` (stereo not given) the figure was 73.5% (active); with `COC1=C(Nc2ccc(O)cc2)C(=O)c2ccccc2C1=O`, 40.2%.
Take `Cc1ccccc1N(CC(=O)N/N=C/c1ccccc1Cl)C(=O)c1ccccc1`: the inhibition is 35.8%.
In the case of `COc1ccc(-c2csc(N3C(=O)C4C5c6ccccc6C(c6ccccc65)[C@@H]4C3=O)n2)cc1` (stereo not given in full), the inhibition is 34.7%.
In the case of `COC(=O)N/N=C(\C)c1ccc2ccccc2c1OC(F)F`, the inhibition is 62.3% (active).
Consider `Cc1cc(NC(=O)/C=C/c2ccccc2Cl)no1`, for which the inhibition was 51.1% (active).
Consider `Cc1ccc(C(=O)/C=C\C(=O)c2ccc(C)cc2)cc1`, for which the inhibition was 44.1%.
Take `O=C(CSc1nnnn1C1CCCCC1)N1c2ccccc2Sc2ccccc21`: the inhibition is 39.5%.
Take `CC(=O)N1CC[n+]2c(-c3ccc(Cl)cc3Cl)csc21`: the inhibition was 23.9%.
In the case of `O=C(Cc1ccc(-n2c(=O)[nH]c3ccccc3c2=O)cc1)N1CCN(c2ccccc2)CC1` it was 17.4%; in that of `O=S(=O)(NC1CCCCC1)c1ccc(F)c2ccccc12`, 57.7% (active); in that of `Cc1cc(Cl)c(OCCCn2ccnc2)c(Br)c1`, 64.8% (active).
For the compound `CCCNCC1COc2ccccc2O1` (stereo not given), the inhibition was 37.9%.
With `C=C(C)C(=O)Nc1nnc(-c2cccs2)s1` the figure was 36.6%.
Consider `Cc1ccc2nc(N(CCCN(C)C)C(=O)c3sc4ccccc4c3Cl)sc2c1`, for which the inhibition is 31.8%.
Turning to `O=C(NNC(=O)c1ccc(-c2ccccc2)cc1)Nc1ccc(F)cc1F`, the inhibition was 42.6%.
With `CNc1nc(SCc2ccc(C)cc2)nc2c1CCCC2` the figure was 98.4% (active).
Turning to `CCCCCOc1ccc(Br)cc1/C(C)=N/NC1=NCCN1`, the inhibition was 78.4% (active).
With `O=C(NCc1cccs1)c1csc2ccccc12` the figure was 57.2% (active); with `Cc1cc(Cl)c(OCCCCN2CCOCC2)c(Br)c1`, 30.6%.
As for `O=C(Nc1ccccc1)Nc1ccc(Br)cc1F`, the inhibition is 73.9% (active).
In the case of `COC(=O)c1c(S(=O)(=O)NCc2ccccc2)sc(C(=O)O)c1C` it was 32.3%; in that of `CCc1ccc(OCCCC(=O)Nc2cccc(C(=O)O)c2)cc1`, 39.6%.
`O=C(CN1CCCCC1)Nc1nc(-c2ccc(F)c(F)c2)cs1`: the inhibition is 55.9% (active).
With `Cc1nc(N)sc1N=Nc1ccc(Br)cc1`, the inhibition was 68.5% (active).
With `Oc1ccc2ccccc2c1CN1CCN(c2ccccc2)CC1` the figure was 45.1%; with `CN(C)S(=O)(=O)c1ccc(N2CCCC2)c(C(=O)Nc2nc3ccccc3s2)c1`, 42.1%.
Take `Oc1oc(-c2ccccc2)nc1C=Nc1cccc2ccccc12`: the inhibition is 32.5%.
With `C#C[C@]1(O)CC[C@H]2[C@@H]3CCc4cc(O)ccc4[C@H]3CC[C@@]21C` the figure was 79.5% (active); with `Cc1cc(C)c(S(=O)(=O)N(CC(=O)O)CC(=O)O)c(C)c1`, 46%.
